According to the antibiotic and cytotoxicity screens of Wong et al. (2023):
About 1,500 (3.8%) of roughly 39,000 compounds were called active. What follows is part of a selection rich in actives, with near analogues and random picks from the rest.

What follows are molecules tested on HSkMC (human skeletal muscle cells) (assay: cytotoxicity call (relative viability < 0.9)). Conditions: 10 µM.
With `C[C@@H]1CN([C@@H](C)CO)C(=O)c2cccc(NC(=O)Nc3ccccc3)c2O[C@@H]1CN(C)C(=O)Nc1ccc(C(F)(F)F)cc1` the cytotoxicity call was “inactive”. `Cc1ccc(S(=O)(=O)N(C)C[C@@H]2Oc3ccc(NC(=O)Nc4ccc(C(F)(F)F)cc4)cc3C(=O)N([C@@H](C)CO)C[C@@H]2C)cc1` was tested, and the cytotoxicity call was “inactive”. `Cc1cccc(NC(=O)Nc2ccc3c(c2)C(=O)N(C)[C@@H]2CC[C@H](CC(=O)NCc4ccccc4Cl)O[C@@H]2CO3)c1` was tested, and the cytotoxicity call was “inactive”. In the case of `C[C@H](CO)N1C[C@H](C)[C@H](CN(C)C(=O)c2ccc3c(c2)OCO3)Oc2ncc(C#CCN(C)C)cc2C1=O`, the cytotoxicity call is reported as “inactive”. `COc1ccc2c3c([nH]c2c1)[C@@H](CO)N(C[C@]13CCN(CC1)CC1CCCCC1)C(=O)Nc1c(noc1C)C` was tested, and the cytotoxicity call was “inactive”. For `COc1ccc2c3c([nH]c2c1)[C@H](CO)N(C[C@]13CCN(CC1)CC1CCCCC1)C(=O)Nc1cccc(c1)F`, the cytotoxicity call was “active”. For `C[C@H]1CN([C@@H](C)CO)C(=O)c2cc(C#Cc3ccccc3F)cnc2O[C@H]1CN(C)C(=O)Cc1cccnc1`, the cytotoxicity call was “inactive”. `O=C(N[C@@H](c1ccc(-c2ccccc2)cc1)c1cnccn1)C1CCN(CCOc2ccc(F)cc2)CC1` was tested, and the cytotoxicity call was “inactive”. For `Cc1ccc(S(=O)(=O)Oc2ccc(/N=N/c3ccc(-c4ccc(/N=N/c5c(O)ccc6cc(S(=O)(=O)O)cc(S(=O)(=O)O)c56)c(C)c4)cc3C)cc2)cc1`, the cytotoxicity call was “inactive”. With `C[C@@H]1CN([C@H](C)CO)C(=O)c2cccc(NC(=O)c3cnccn3)c2O[C@@H]1CN(C)CC1CCCCC1` the cytotoxicity call was “inactive”. With `Cc1noc(C)c1NC(=O)Nc1cccc2c1O[C@@H](CN(C)S(=O)(=O)c1ccccc1)[C@H](C)CN([C@@H](C)CO)C2=O` the cytotoxicity call was “inactive”. `N=C(N)SCc1csc(N)n1` was tested, and the cytotoxicity call was “inactive”. For `C[C@H](CO)N1C[C@H](C)[C@@H](CN(C)CC2CCCCC2)OCCCC[C@H](C)Oc2ccc(NC(=O)CCCCCC(=O)Nc3ccccc3N)cc2C1=O`, the cytotoxicity call was “inactive”. With `Cc1noc(C)c1NC(=O)Nc1ccc2c(c1)C(=O)N([C@H](C)CO)C[C@H](C)[C@H](CN(C)Cc1ccncc1)OCCCC[C@H](C)O2` the cytotoxicity call was “inactive”. `C[C@]12CC[C@@H]3[C@]4(C=C[C@@]5(C=C4C(=O)c4cc6ccccc6s4)C[C@@H](O)CC[C@]35C)[C@@H]1CC[C@@]2(O)CN1CCC(n2c(=O)[nH]c3ccccc32)CC1` was tested, and the cytotoxicity call was “inactive”. With `Cc1ccc(S(=O)(=O)Nc2ccc3c(c2)C(=O)N([C@H](C)CO)C[C@H](C)[C@@H](CN(C)S(=O)(=O)c2ccc(F)cc2)OCCCC[C@H](C)O3)cc1` the cytotoxicity call was “active”. With `C[C@@H]1CN([C@H](C)CO)C(=O)c2c(c3ccccc3n2C)-c2ccccc2CO[C@H]1CN(C)Cc1ccccc1` the cytotoxicity call was “active”. With `COc1ccc(NC(=O)Nc2ccc3c(c2)C(=O)N([C@@H](C)CO)C[C@H](C)[C@@H](CN(C)S(=O)(=O)c2c(C)noc2C)OCCCC[C@@H](C)O3)cc1` the cytotoxicity call was “inactive”. With `C[C@H]1CN([C@@H](C)CO)C(=O)c2cc(NC(=O)Nc3ccc(C(F)(F)F)cc3)ccc2O[C@H]1CN(C)S(=O)(=O)c1ccc(F)cc1` the cytotoxicity call was “inactive”. In the case of `CN(C)C/C=C/C(=O)Nc1ccc(C(=O)Nc2cccc(Nc3ncc(Cl)c(-c4c[nH]c5ccccc45)n3)c2)cc1`, the cytotoxicity call is reported as “active”. For `C[C@H]1COC(=O)[C@H](NC(=O)OCC2c3ccccc3-c3ccccc32)CC=CC[C@@H](CC(=O)NCCO)C(=O)N1`, the cytotoxicity call was “inactive”. With `CC(C)C[C@H]1NC(=O)N(C)C1=O` the cytotoxicity call was “inactive”. `COc1ccc(CN(C)C[C@H]2OCCCC[C@H](C)Oc3ccc(NS(=O)(=O)c4ccc(OC)cc4)cc3C(=O)N([C@@H](C)CO)C[C@@H]2C)cc1` was tested, and the cytotoxicity call was “inactive”. In the case of `C[C@@H]1CN([C@H](C)CO)C(=O)c2cc(NC(=O)Cc3ccccc3)ccc2O[C@@H](C)CCCCO[C@@H]1CN(C)C(=O)C1CCCCC1`, the cytotoxicity call is reported as “inactive”. `C[C@@H]1CN([C@@H](C)CO)C(=O)Cc2cc(NC(=O)CCCN(C)C)ccc2O[C@H]1CN(C)S(=O)(=O)c1ccccc1` was tested, and the cytotoxicity call was “inactive”. `C[C@@H]1CCCCO[C@H](CN(C)C(=O)Nc2ccc3c(c2)OCO3)[C@H](C)CN([C@H](C)CO)C(=O)c2cc(NS(=O)(=O)c3cccs3)ccc2O1` was tested, and the cytotoxicity call was “inactive”. `O=C(C[C@H]1CC[C@H]2[C@@H](COC[C@@H](O)CN2C(=O)Nc2cccc(F)c2)O1)NCc1ccccc1Cl` was tested, and the cytotoxicity call was “inactive”. In the case of `C[C@@H]1CN([C@H](C)CO)C(=O)c2cc(NC(=O)Nc3ccc4c(c3)OCO4)ccc2O[C@H]1CN(C)Cc1ccc(C(F)(F)F)cc1`, the cytotoxicity call is reported as “inactive”. In the case of `C[C@H](CO)N1C[C@H](C)[C@H](CN(C)Cc2ccc(Oc3ccccc3)cc2)Oc2c(NC(=O)c3ccc(-c4nccs4)cc3)cccc2C1=O`, the cytotoxicity call is reported as “active”. With `CC(C)NC(=O)N(C)C[C@@H]1Oc2ccc(NS(=O)(=O)c3ccc(Cl)cc3)cc2CC(=O)N([C@H](C)CO)C[C@@H]1C` the cytotoxicity call was “inactive”. For `C[N+](C)(C)CCCCCC[N+](C)(C)C.[Br-].[Br-]`, the cytotoxicity call was “inactive”. For `C[C@@H]1CN([C@@H](C)CO)C(=O)c2cc(NC(=O)CCC(F)(F)F)ccc2O[C@@H](C)CCCCO[C@@H]1CN(C)C(=O)C1CCCCC1`, the cytotoxicity call was “inactive”. With `C[C@@H]1CCCCO[C@H](CN(C)C(=O)Nc2ccc(F)cc2)[C@@H](C)CN([C@H](C)CO)C(=O)c2cc(NC(=O)Nc3cccc4ccccc34)ccc2O1` the cytotoxicity call was “inactive”. `C[C@@H]1CN([C@H](C)CO)S(=O)(=O)c2ccc(-c3cncnc3)cc2O[C@H]1CN(C)C(=O)c1cccc(F)c1` was tested, and the cytotoxicity call was “inactive”. In the case of `COc1ccc(S(=O)(=O)N(C)C[C@@H]2OCCCC[C@@H](C)Oc3ccc(NC(=O)Nc4ccccc4)cc3C(=O)N([C@H](C)CO)C[C@H]2C)cc1`, the cytotoxicity call is reported as “inactive”. With `C[C@@H]1CN([C@@H](C)CO)C(=O)c2cc(NC(=O)NC3CCCCC3)ccc2O[C@@H](C)CCCCO[C@@H]1CN(C)C(=O)Nc1ccc2c(c1)OCO2` the cytotoxicity call was “inactive”. For `COc1ccc(NC(=O)Nc2ccc3c(c2)C(=O)N([C@@H](C)CO)C[C@@H](C)[C@H](CN(C)Cc2ccc(C(F)(F)F)cc2)OCCCC[C@H](C)O3)cc1`, the cytotoxicity call was “inactive”. In the case of `C[C@@H]1CCCCO[C@@H](CN(C)Cc2ccc(Cl)c(Cl)c2)[C@@H](C)CN([C@H](C)CO)C(=O)c2cc(N(C)C)ccc2O1`, the cytotoxicity call is reported as “inactive”. With `OCc1cccc(CO)n1` the cytotoxicity call was “inactive”. For `CC(=O)N1Cc2cc(C(=O)NCc3cccc(F)c3)nc(-c3cccc(C4=CCCCC4)c3)c2[C@@H]1CCO`, the cytotoxicity call was “inactive”. With `C[C@H](CO)N1C[C@H](C)[C@H](CN(C)C(=O)Nc2ccc(C(F)(F)F)cc2)Oc2ccc(NC(=O)CCC(F)(F)F)cc2CC1=O` the cytotoxicity call was “inactive”. With `Cc1noc(C)c1NC(=O)Nc1ccc2c(c1)CC(=O)N([C@@H](C)CO)C[C@H](C)[C@H](CN(C)C(=O)Nc1ccc(C(F)(F)F)cc1)O2` the cytotoxicity call was “inactive”. With `CCOc1ccc2nc(C34CC5CC(CC(C5)C3)C4)ccc2c1` the cytotoxicity call was “inactive”. `C[C@@H]1CN([C@H](C)CO)C(=O)c2cc(NC(=O)Cn3cnnn3)ccc2O[C@@H]1CN(C)C(=O)Nc1ccc(C(F)(F)F)cc1` was tested, and the cytotoxicity call was “inactive”. `C[C@H](CO)N1C[C@H](C)[C@@H](CN(C)Cc2ccc(C(F)(F)F)cc2)Oc2ccc(NC(=O)C3CCCCC3)cc2CC1=O` was tested, and the cytotoxicity call was “inactive”. In the case of `C[C@H](CO)N1C[C@H](C)[C@@H](CN(C)S(=O)(=O)c2cccs2)OCCCC[C@H](C)Oc2ccc(NS(=O)(=O)c3ccc(Cl)cc3)cc2C1=O`, the cytotoxicity call is reported as “inactive”. With `C[C@H](CO)N1C[C@H](C)[C@H](CN(C)S(=O)(=O)c2ccccc2)Oc2ccc(NC(=O)CCC(F)(F)F)cc2CC1=O` the cytotoxicity call was “inactive”. With `O=C(C[C@H]1C=C[C@H](NS(=O)(=O)c2ccc(F)cc2)[C@@H](CO)O1)NCCN1CCCCC1` the cytotoxicity call was “inactive”. In the case of `CCC(C)(C)c1ccc(CC(C)CN2CC(C)OC(C)C2)cc1.Cl` (stereo not given), the cytotoxicity call is reported as “inactive”. In the case of `COc1ccc(C#Cc2ccc([C@@H]3[C@H](CO)N4CCCCN(S(=O)(=O)c5cn(C)cn5)C[C@@H]34)cc2)cc1`, the cytotoxicity call is reported as “inactive”. In the case of `CC(C)(N)CO.Cn1c(=O)c2[nH]c(Br)nc2n(C)c1=O`, the cytotoxicity call is reported as “inactive”. In the case of `COc1cccc2c1C(=O)c1c(O)c3c(c(O)c1C2=O)C[C@](O)(C(=O)CO)C[C@H]3O[C@H]1C[C@@H](N)[C@@H](O)[C@@H](C)O1`, the cytotoxicity call is reported as “active”. With `O=C(C[C@H]1CC[C@@H]2[C@H](COC[C@@H](O)CN2C(=O)c2cccnc2)O1)NCC1CC1` the cytotoxicity call was “inactive”. With `Cc1noc(C)c1NC(=O)Nc1ccc2c(c1)C(=O)N([C@@H](C)CO)C[C@@H](C)[C@H](CN(C)C(=O)Nc1cccc3ccccc13)OCCCC[C@H](C)O2` the cytotoxicity call was “inactive”. `O=C(NO)c1cccc(C(=O)N/N=C/[C@@H](O)[C@@H](O)[C@H](O)[C@H](O)CO)c1` was tested, and the cytotoxicity call was “inactive”. In the case of `C[C@@H]1CN([C@H](C)CO)C(=O)c2cc(NC(=O)Nc3ccc(C(F)(F)F)cc3)ccc2O[C@H]1CN(C)S(=O)(=O)c1ccc(Cl)cc1`, the cytotoxicity call is reported as “inactive”. In the case of `C[C@@H]1CN([C@H](C)CO)C(=O)c2cccc(NC(=O)Nc3ccc(F)cc3)c2O[C@@H]1CN(C)Cc1ccc(-c2ccccc2)cc1`, the cytotoxicity call is reported as “inactive”. `COc1ccc(S(=O)(=O)Nc2ccc3c(c2)CC(=O)N([C@H](C)CO)C[C@@H](C)[C@@H](CN(C)Cc2ccc(Cl)c(Cl)c2)O3)cc1` was tested, and the cytotoxicity call was “active”. In the case of `C[C@@H]1CN([C@H](C)CO)C(=O)c2cc(NS(=O)(=O)c3ccc(Cl)cc3)ccc2O[C@@H]1CN(C)Cc1ccc(Oc2ccccc2)cc1`, the cytotoxicity call is reported as “active”. In the case of `C[C@H]1CN([C@@H](C)CO)S(=O)(=O)c2ccc(C#Cc3cccc(F)c3)cc2O[C@@H]1CN(C)C(=O)CN1CCOCC1`, the cytotoxicity call is reported as “inactive”.
